Source: PubChem (National Center for Advancing Translational Sciences (NCATS))
D1 PAM – human D1 dopamine receptor positive modulation; actives 0.036% (n = 360,000); P21728; potentiation, % at 10 µM; HEK293 TREx D1 cells, calcium flux, dopamine EC20 potentiation; in the data active = potentiation above about 30%; note: 0% is about no effect
Target sequence (P21728 whole entry, looked up): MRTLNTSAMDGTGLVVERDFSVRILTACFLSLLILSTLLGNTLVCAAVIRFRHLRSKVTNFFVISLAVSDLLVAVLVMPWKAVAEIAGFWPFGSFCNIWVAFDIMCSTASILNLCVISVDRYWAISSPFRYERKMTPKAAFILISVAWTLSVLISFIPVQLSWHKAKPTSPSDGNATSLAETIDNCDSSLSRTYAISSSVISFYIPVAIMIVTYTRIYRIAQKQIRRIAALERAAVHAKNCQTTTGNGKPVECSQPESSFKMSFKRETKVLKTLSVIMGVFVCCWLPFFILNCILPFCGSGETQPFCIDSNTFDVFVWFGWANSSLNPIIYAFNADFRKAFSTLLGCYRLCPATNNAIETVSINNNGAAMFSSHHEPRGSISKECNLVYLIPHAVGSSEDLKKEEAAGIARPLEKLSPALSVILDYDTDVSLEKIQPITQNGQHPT
DRD3 antagonist – blocks the human D3 dopamine receptor | max response, negative = inhibition, % | actives 2.5% (n = 360,000) | D3R cells, DiscoveRx beta-arrestin luminescence, antagonist mode; hits give low values | P35462; in the data active = max response below about -50%; inconclusive = no clear call, values can overlap the other calls; note: % is set by controls: 0 for no effect and ±100 for the full control effect
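Cells plated overnight at 1500 cells/well, then exposed to library compounds with dopamine controls for 90 minutes at 37 degrees C. DiscoveRx reagent added for 30–60 minutes at room temperature; luminescence read, quantitative HTS format.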
D1 antagonist – blocks dopamine activation of the human D1 receptor | P21728 | HEK293 TREx D1 cells, calcium flux, dopamine EC80; hits give low values | activity change, negative = inhibition, % at 10 µM | actives 3.2% (n = 360,000) | AID 504652; in the data active = activity change below about -30%; note: % is set by controls: 0 for no effect and ±100 for the full control effect
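Tetracycline-induced HEK293 Trex D1 cells, force-coupled to calcium, dye-loaded; compounds added and read 180 s, then EC80 dopamine added and calcium flux tracked kinetically another 180 s.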
D1 agonist – human D1 receptor agonism | P21728 | HEK293 T-REx D1 cells, calcium flux, agonist mode | activation, % at 2 µM | actives 1% (n = 360,000) | AID 504660; in the data active = activation above about 30%; note: 0% is about no effect
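Inducible HEK293 T-REx D1 cells, force-coupled to calcium signalling, were plated at 4000 cells/well with tetracycline and held overnight at 30 C. After no-wash calcium dye loading, compound-evoked calcium rise over 180 s flagged agonists.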
DRD3 agonist – D3 dopamine receptor (human) agonism; D3R DiscoveRx beta-arrestin cells, luminescence, 90 min; max activation, %; actives 0.58% (n = 410,000); AID 652048; in the data active = max activation above about 30%; note: 0% is about no effect
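Agonist-mode cell screen: cells plated at 1500/well and incubated overnight at 37 °C, then exposed to library compounds for 90 min at 37 °C. Detection reagent was added for 30–60 min at room temperature, and luminescence was read.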
* marks the source's active call; other numbers are inactive results; ? = inconclusive; nt = no result given; ! = not active in a repeat. Most compounds without a hit are left out; they make up all but 6% or so of the library.

SMILES | D1 PAM | DRD3 antagonist | D1 antagonist | D1 agonist | DRD3 agonist
O=C(CSc1nc2[nH]ncc2c(=O)[nH]1)NCCc1ccccc1 | -3.3 | 16.3 | -9.5 | 6.9 | 1.0
CC(C)CC(NC(=O)C1CCC(C)CC1)C(=O)Nc1ccccn1 (configuration not stated) | -6.6 | 2.3 | -32.4* | 0.4 | -3.2
CCc1ccc(S(=O)(=O)c2nnn3c2nc(NC2CCCC2)c2sccc23)cc1 | -5.8 | nt | -31.5* | 3.6 | 4.4
Cc1ccc(OCc2nnc(SCC(=O)Nc3ccccc3C(C)C)o2)cc1 | 1.6 | nt | -2.9 | 0.3 | 5.0
CC(C)n1cc(/C=N/NC(=O)COc2cccc3cccnc23)c2ccccc21 | 6.1 | 15.8 | 5.2 | 0.6 | 34.5*
CC(NCc1ccc2c(c1)OCO2)C(=O)N1CCc2ccccc21 (configuration not stated) | -5.7 | -107.2* | -2.6 | 2.7 | -11.7
Cc1ccccc1OCCCCn1c(CO)nc2ccccc21 | -9.2 | 43.3 | -21.2 | 15.2 | 2.6
CCOC(=O)c1c(NC(=O)COc2ccccc2F)sc2c1CC(C)(C)NC2(C)C | 35.6* | 17.8 | 12.4 | 3.4 | 6.8
COc1ccccc1C(=O)Nc1nnc(S(=O)(=O)N(C)c2ccc(Cl)cc2)s1 | -2.1 | nt | -3.4 | 7.3 | -32.8
CN(CC(=O)Nc1cccc(Cl)c1)S(=O)(=O)c1ccc2[nH]c3c(c2c1)CCCC3 | -3.0 | nt | -34.7* | -1.0 | 4.4
Cc1cc(C(=O)NN=C2CCCCC2)c2ccccc2n1 | -6.0 | -0.8 | -88.7* | 1.1 | -19.8
O=[N+]([O-])c1ccc(S(=O)(=O)Nc2nnc(C(F)(F)F)s2)cc1 | -6.8 | -16.9 | -51.9* | 2.0 | -10.9
Cc1ccc(CN2C(=O)C(Cc3ccccc3)Nc3ncnc(N4CCCCC4)c32)cc1 (configuration not stated) | -5.0 | -83.8*! | -6.5 | 2.2 | -21.5
CC1CCN(C(=O)Cn2ncc3c4ccccc4n(Cc4ccc(Cl)cc4)c3c2=O)CC1 | -0.6 | nt | 3.0 | 16.9 | 4.3
Cc1ccc(C(=O)CN2/C(=C(\O)c3ccccc3)C(=O)c3ccccc3S2(=O)=O)c(C)c1 | -2.1 | -50.1* | -7.3 | 3.2 | -3.7
Cc1cccc(N(CC(=O)NC(C)c2ccccc2)S(=O)(=O)c2ccccc2)c1C (configuration not stated) | -0.7 | nt | 24.9 | 13.6 | -6.1
COc1ccc(N(CC(C)C)S(=O)(=O)c2nnc(NC(=O)c3ccco3)s2)cc1 | 0.2 | -91.0* | 1.1 | 0.4 | -15.7
N#Cc1nc(Nc2ccc(F)cc2)nc(NC2CCCC2)n1 | -6.7 | nt | -8.9 | 10.0 | nt
CC1(c2ccc3c(c2)OCCO3)NC(=O)N(CC(=O)c2ccc[nH]2)C1=O (configuration not stated) | nt | 9.9 | 8.4 | 7.1 | -12.2
CNCCC(Oc1ccccc1OC)c1ccccc1 (configuration not stated) | nt | 8.2 | nt | nt | -16.3
COc1ccc(-c2c(-c3ccsc3)oc(=O)c3cc(OC)c(OC)cc23)cc1 | -1.6 | 60.7 | nt | -0.3 | 39.2*
CCN(CC)C(=O)Cn1cc(C(=O)C(=O)NCCc2ccc(S(N)(=O)=O)cc2)c2ccccc21 | -12.8 | -3.8 | -74.4* | 1.5 | 1.5
Cc1nn(-c2ccccc2)c(N2CCCC2)c1/C=N/n1cnc2scc(-c3ccccc3)c2c1=O | -3.0 | -61.1* | -14.0 | 2.7 | -13.6
COc1cc(NS(=O)(=O)c2ccc(C(=O)O)cc2)c2nc(C)ccc2c1 | 10.6 | nt | 19.5 | 1.3 | nt
COc1cc(CNCCN(C)C)c(Br)cc1OCC(=O)NCc1ccccc1 | -3.5 | -15.3 | -33.6* | 3.4 | -8.4
SMILES | D1 PAM | DRD3 antagonist | D1 antagonist | D1 agonist | DRD3 agonist
N#Cc1ccc(OCC(=O)NCC2(N3CCCCC3)CCCCC2)cc1 | -2.8 | -11.7 | 35.2 | 5.4 | -4.1
COc1cc(-c2noc(C)c2-c2ccc3[nH]ccc3c2)cc(OC)c1OC | 4.4 | -24.8 | -18.3 | 6.7 | -35.6
O=C(N/N=C/c1ccco1)c1cc([N+](=O)[O-])cc([N+](=O)[O-])c1 | -3.5 | 3.2 | 23.2 | 0.3 | 4.1
COc1ccc(-n2ncc3c(SCC(=O)N4CCN(c5ccccc5OC)CC4)ncnc32)cc1 | -8.4 | 9.1 | -52.5* | -2.0 | 18.5
COc1ccccc1CNS(=O)(=O)c1ccc(-n2cnnn2)c(C)c1 | -8.3 | 0.5 | -30.7* | 6.8 | 18.8
CCC1Nc2ncnc(N3CCOCC3)c2N(Cc2ccc(OC)cc2)C1=O (configuration not stated) | nt | 3.0 | nt | nt | 9.8
CCc1cccc(OCCN2CCCC2)c1 | 2.4 | -59.6* | 6.3 | 3.4 | -33.8
Cc1[nH]n(-c2ccccc2)c(=O)c1/C=N/O | -1.5 | 4.1 | -3.9 | 1.9 | -8.8
COc1cc2sc3ccc(-c4ccc(CN5CCOCC5)cc4)cc3c(=O)c2cc1OC | nt | 180.6 | nt | nt | 117.8*
COc1cc(NS(=O)(=O)c2ccc(NC(=O)c3ccc(Cl)cc3Cl)cc2)nc(OC)n1 | 0.1 | nt | 6.2 | -1.6 | -2.0
COc1cccc(N2CCN(Cc3cc(=O)oc4cc(C)ccc34)CC2)c1 | 2.2 | nt | -4.0 | -0.1 | -13.3
Cc1cc(C)c2c(n1)SCCN2C(=O)Nc1ccc(C(=O)Nc2cc(Cl)ccc2C)cc1 | -2.4 | nt | -32.7* | 4.3 | -6.4
CCN(c1ccccc1)S(=O)(=O)c1cccc(C(=O)NCC(c2ccc(F)cc2)N2CCOCC2)c1 (configuration not stated) | nt | -21.5 | nt | nt | -8.8
O=[N+]([O-])c1cccc(/C=N/n2cnnc2)c1O | 1.4 | -55.0* | 4.2 | 3.6 | -1.8
N#Cc1cc(C(=O)c2ccccc2O)cn(-c2ccc(Cl)cc2)c1=O | -3.3 | 15.6 | -2.3 | 19.2 | 0.8
c1ccc(CNCCC(Cc2ccccc2)c2ccco2)cc1 (configuration not stated) | -6.5 | -10.4 | -2.4 | 18.9 | -34.3
CCc1cccc(NC(=O)Nc2ccc3c(c2)N(C)C(=O)c2ccccc2S3)c1 | 1.2 | nt | -38.9* | -0.8 | 9.0
Cc1ccsc1C(=O)NCC(=O)OCc1ccccc1 | -7.5 | -26.5 | -30.2* | 2.6 | -10.0
O=C(NCc1ccccc1)C1CCN(S(=O)(=O)c2cccc3cccnc23)CC1 | 0.3 | 14.0 | 2.1 | -0.9 | 0.7
COc1ccc(CCN2CCC(Nc3nc4ccccc4n3Cc3ccc(F)cc3)CC2)cc1 | 6.7 | ? | -21.4 | 112.2* | -20.8
CCOC(=O)c1cc(C#N)c(N2CCCC2)nc1-c1ccccc1 | -2.6 | 0.0 | 5.5 | 4.0 | 5.0
Fc1ccccc1-n1ncc2c1ncn1nc(COc3ccc(Cl)cc3)nc21 | 4.5 | nt | -3.4 | 2.6 | 7.1
NC1(C(=O)O)CC1 | nt | -75.3* | nt | nt | -47.7
O=C(COC(=O)c1cc(=O)[nH]c2ccccc12)Nc1cccc(S(=O)(=O)N2CCOCC2)c1 | -12.2 | -11.0 | -8.7 | 3.9 | -3.7
